Source: PubChem BioAssay AID1159580 (chemical genetic matrix, 2015)
In all, about 5,500 compounds went through this assay and about 2,000 (36%) were called active. Another 18% or so got no clear call; they are omitted. No stated cut-off is given here; in the data, active means normalized growth mostly below about 0.91 (no sharp cut-off); inconclusive means no clear call, values can overlap the other calls; inactive means mostly above about 0.92. Some of the results follow.

Test: chemical genetic growth profiling, strain panel (AID 1159580);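 further: tested at 20 µM; growth read once vehicle control cultures reached saturation at 30 °C; 1 = growth at the plate median or of vehicle wells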
Conditions: growth OD

Measured: normalized growth

COc1ccc(-c2coc3cc(OC)cc(O)c3c2=O)cc1
active: S. cerevisiae deletion strains, locus YKR001C, strain vps1, stronger effect = lower value 0.898 | S. cerevisiae deletion strains, locus YNL307C, strain MCK1, stronger effect = lower value 0.805 | S. cerevisiae deletion strains, locus YOR184W, strain ser1, stronger effect = lower value 0.872
inactive: S. cerevisiae deletion strains, locus YAL013W, strain DEP1, stronger effect = lower value 0.962 | S. cerevisiae deletion strains, locus YBR021W, strain FUR4, stronger effect = lower value 0.862 | S. cerevisiae deletion strains, locus YBR229C, strain ROT2, stronger effect = lower value 0.98 | S. cerevisiae deletion strains, locus YCL029C, strain bik1, stronger effect = lower value 0.966 | S. cerevisiae deletion strains, locus YDL035C, strain GPR1, stronger effect = lower value 0.959 | S. cerevisiae deletion strains, locus YDL074C, strain BRE1, stronger effect = lower value 0.91 | S. cerevisiae deletion strains, locus YDL101C, strain DUN1, stronger effect = lower value 0.98 | S. cerevisiae deletion strains, locus YDL134C, strain PPH21, stronger effect = lower value 0.982 | S. cerevisiae deletion strains, locus YDL185W, strain tfp1, stronger effect = lower value 0.968 | S. cerevisiae deletion strains, locus YDL192W, strain arf1, stronger effect = lower value 0.96 | S. cerevisiae deletion strains, locus YDR101C, strain arx1, stronger effect = lower value 0.96 | S. cerevisiae deletion strains, locus YDR150W, strain NUM1, stronger effect = lower value 0.991 | S. cerevisiae deletion strains, locus YDR162C, strain NBP2, stronger effect = lower value 0.983 | S. cerevisiae deletion strains, locus YDR318W, strain mcm21, stronger effect = lower value 0.922 | S. cerevisiae deletion strains, locus YDR388W, stronger effect = lower value 0.957 | S. cerevisiae deletion strains, locus YDR502C, strain sam2, stronger effect = lower value 0.967 | S. cerevisiae deletion strains, locus YEL061C, strain CIN8, stronger effect = lower value 0.982 | S. cerevisiae deletion strains, locus YER110C, stronger effect = lower value 0.958 | S. cerevisiae deletion strains, locus YER155C, strain BEM2, stronger effect = lower value 0.967 | S. cerevisiae deletion strains, locus YER167W, strain BCK2, stronger effect = lower value 0.933 | S. cerevisiae deletion strains, locus YGL078C, strain dbp3, stronger effect = lower value 0.978 | S. cerevisiae deletion strains, locus YGL086W, strain mad1, stronger effect = lower value 0.955 | S. cerevisiae deletion strains, locus YGL248W, strain PDE1, stronger effect = lower value 0.976 | S. cerevisiae deletion strains, locus YGR078C, strain PAC10, stronger effect = lower value 0.952 | S. cerevisiae deletion strains, locus YGR135W, strain pre9, stronger effect = lower value 0.94 | S. cerevisiae deletion strains, locus YGR229C, strain SMI1, stronger effect = lower value 0.924 | S. cerevisiae deletion strains, locus YGR252W, strain gcn5, stronger effect = lower value 0.768 | S. cerevisiae deletion strains, locus YHR030C, strain SLT2, stronger effect = lower value 0.972 | S. cerevisiae deletion strains, locus YHR079C, strain IRE1 (second series), stronger effect = lower value 0.935 | S. cerevisiae deletion strains, locus YHR094C, strain hxt1, stronger effect = lower value 0.976 | S. cerevisiae deletion strains, locus YHR129C, strain ARP1, stronger effect = lower value 0.967 | S. cerevisiae deletion strains, locus YHR200W, strain rpn10, stronger effect = lower value 0.957 | S. cerevisiae deletion strains, locus YIL066C, strain RNR3, stronger effect = lower value 0.975 | S. cerevisiae deletion strains, locus YIL073C, strain SPO22, stronger effect = lower value 0.905 | S. cerevisiae deletion strains, locus YIL125W, strain kgd1, stronger effect = lower value 0.969 | S. cerevisiae deletion strains, locus YIR030C, strain dcg1, stronger effect = lower value 0.97 | S. cerevisiae deletion strains, locus YJL095W, strain BCK1, stronger effect = lower value 0.907 | S. cerevisiae deletion strains, locus YJL134W, strain LCB3, stronger effect = lower value 0.986 | S. cerevisiae deletion strains, locus YJL168C, strain set2, stronger effect = lower value 0.975 | S. cerevisiae deletion strains, locus YJL187C, strain SWE1 (second series), stronger effect = lower value 0.972 | S. cerevisiae deletion strains, locus YJR043C, strain POL32, stronger effect = lower value 0.911 | S. cerevisiae deletion strains, locus YJR075W, strain HOC1, stronger effect = lower value 0.951 | S. cerevisiae deletion strains, locus YKL009W, strain mrt4, stronger effect = lower value 0.919 | S. cerevisiae deletion strains, locus YKL068W, stronger effect = lower value 0.989 | S. cerevisiae deletion strains, locus YKL085W, strain MDH1 (second series), stronger effect = lower value 0.982 | S. cerevisiae deletion strains, locus YKL085W, strain MDH1, stronger effect = lower value 0.982 | S. cerevisiae deletion strains, locus YKL190W, strain CNB1, stronger effect = lower value 0.979 | S. cerevisiae deletion strains, locus YLR039C, strain RIC1, stronger effect = lower value 0.971 | S. cerevisiae deletion strains, locus YLR058C, strain SHM2, stronger effect = lower value 0.974 | S. cerevisiae deletion strains, locus YLR102C, strain apc9, stronger effect = lower value 0.969 | S. cerevisiae deletion strains, locus YLR262C, strain YPT6, stronger effect = lower value 0.959 | S. cerevisiae deletion strains, locus YLR268W, strain sec22, stronger effect = lower value 0.957 | S. cerevisiae deletion strains, locus YLR330W, strain CHS5, stronger effect = lower value 0.977 | S. cerevisiae deletion strains, locus YLR342W, strain FKS1 (second series), stronger effect = lower value 0.859 | S. cerevisiae deletion strains, locus YLR371W, strain rom2, stronger effect = lower value 0.969 | S. cerevisiae deletion strains, locus YLR418C, strain cdc73, stronger effect = lower value 0.889 | S. cerevisiae deletion strains, locus YML016C, strain PPZ1, stronger effect = lower value 0.975 | S. cerevisiae deletion strains, locus YML032C, strain rad52, stronger effect = lower value 0.94 | S. cerevisiae deletion strains, locus YML124C, strain tub3, stronger effect = lower value 0.974 | S. cerevisiae deletion strains, locus YMR078C, strain ctf18, stronger effect = lower value 0.96 | S. cerevisiae deletion strains, locus YMR223W, strain ubp8, stronger effect = lower value 0.94 | S. cerevisiae deletion strains, locus YMR263W, strain SAP30, stronger effect = lower value 0.967 | S. cerevisiae deletion strains, locus YMR307W, strain GAS1, stronger effect = lower value 0.81 | S. cerevisiae deletion strains, locus YNL067W, strain RPL9B, stronger effect = lower value 0.977 | S. cerevisiae deletion strains, locus YNL128W, strain TEP1, stronger effect = lower value 0.994 | S. cerevisiae deletion strains, locus YNL153C, strain GIM3, stronger effect = lower value 0.995 | S. cerevisiae deletion strains, locus YNL233W, strain BNI4, stronger effect = lower value 0.923 | S. cerevisiae deletion strains, locus YNL250W, strain rad50, stronger effect = lower value 0.968 | S. cerevisiae deletion strains, locus YNL271C, strain bni1, stronger effect = lower value 0.973 | S. cerevisiae deletion strains, locus YNL298W, strain CLA4, stronger effect = lower value 0.928 | S. cerevisiae deletion strains, locus YNL322C, strain KRE1, stronger effect = lower value 0.985 | S. cerevisiae deletion strains, locus YNR052C, strain pop2, stronger effect = lower value 0.968 | S. cerevisiae deletion strains, locus YOL006C, strain TOP1, stronger effect = lower value 0.863 | S. cerevisiae deletion strains, locus YOL012C, strain htz1 1.51 | S. cerevisiae deletion strains, locus YOL147C, strain pex11, stronger effect = lower value 0.969 | S. cerevisiae deletion strains, locus YOR061W, strain CKA2, stronger effect = lower value 0.996 | S. cerevisiae deletion strains, locus YOR069W, strain VPS5, stronger effect = lower value 0.984 | S. cerevisiae deletion strains, locus YOR136W, strain idh2, stronger effect = lower value 0.971 | S. cerevisiae deletion strains, locus YOR144C, strain elg1, stronger effect = lower value 0.975 | S. cerevisiae deletion strains, locus YOR316C, strain cot1, stronger effect = lower value 0.96 | S. cerevisiae deletion strains, locus YPL055C, strain LGE1, stronger effect = lower value 0.92 | S. cerevisiae deletion strains, locus YPL241C, strain CIN2, stronger effect = lower value 0.987 | S. cerevisiae deletion strains, locus YPR119W, strain clb2, stronger effect = lower value 0.972 | S. cerevisiae deletion strains, locus YPR141C, strain kar3, stronger effect = lower value 0.99 | S. cerevisiae deletion strains, locus YPR163C, strain tif3, stronger effect = lower value 0.973 | S. cerevisiae deletion strains, locus YPR167C, strain met16, stronger effect = lower value 0.97 | S. cerevisiae deletion strains, strain wtn01, stronger effect = lower value 0.944 | S. cerevisiae strains, strain wild type, stronger effect = lower value 0.963
